# Hits are enriched below; roughly 18% of the tested compounds scored in any of these assays.
# TDP1 cell noCPT = qHTS for Inhibitors of human tyrosyl-DNA phosphodiesterase 1 (TDP1): qHTS in cells in absence of CPT. DT40 Tdp1-/- hTDP1 cells, no CPT, ATP luminescence, 48 h. Potency, µM (top dose mostly 46.2 µM), inactives show at the top dose activity change, negative = growth inhibition, actives largely listed as inhibitors. hit rate 15% among 420,000. AID 686978, 2013; note: potency is the fitted concentration of half-maximal effect; % is set by controls: 0 for no effect and ±100 for the full control effect; nearly all actives have a fitted effect of over 55% in size
#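 Stably hTDP1-transfected Tdp1-null chicken DT40 cells were treated with library compounds minus camptothecin and grown for at least 48 hr at 37 °C, after which cellular ATP was quantified by luminescence.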
# HepG2 tox = counter-screen for TGF-b inhibitors: cytotoxicity in HepG2 cells; Potency, µM (series often up to 46.1 µM), for the others: at the highest dose activity change, negative = cytotoxicity, hits mostly cytotoxic; HepG2 CAGA-GFP viability, ATP luminescence, 18 h; hit rate 0.76% among 410,000; note: potency is the fitted concentration of half-maximal effect
#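 HepG2 CAGA-GFP cells (1000/well, DMEM with 1% FBS) received compound, then TGF-beta at 500 pg/mL final, and were incubated 18 hours at 37 degrees C. Viability was read by CellTiter-Glo luminescence. Media-only wells were set as complete cell-killing and DMSO as no toxicity.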
# IL-1B inflam inh = inhibitors of inflammasome signaling (IL-1 beta secretion); THP-1 LPS/ATP IL-1B secretion, AlphaLISA, 16 h; stronger effect = lower value; activity change, % at 57.5 µM; hit rate 4.7% among 360,000; AID 743279; in the data active = activity change below about -50%; inconclusive = mostly about -30% to -49%; note: % is set by controls: 0 for no effect and ±100 for the full control effect
#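 THP-1 cells pretreated 1 hr with compounds (up to 57.5 uM final), then stimulated with LPS (250 ng/mL final) plus ATP (1.25 mM final); secreted IL-1B measured by AlphaLISA after 16 hr, decreased signal indicating inhibition.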
# TDP1 inh = TDP1 (human) enzyme inhibition | Q9NUW8 | recombinant TDP1, AlphaScreen DNA substrate cleavage | Potency, µM (series often up to 130 µM), for inactives: at the top dose activity change, negative = inhibition, hits mostly inhibitors | hit rate 0.28% among 350,000; note: potency is the fitted concentration of half-maximal effect; % is set by controls: 0 for no effect and ±100 for the full control effect; nearly all actives have a fitted effect of over 40% in size
# Target sequence (Q9NUW8 whole entry, looked up): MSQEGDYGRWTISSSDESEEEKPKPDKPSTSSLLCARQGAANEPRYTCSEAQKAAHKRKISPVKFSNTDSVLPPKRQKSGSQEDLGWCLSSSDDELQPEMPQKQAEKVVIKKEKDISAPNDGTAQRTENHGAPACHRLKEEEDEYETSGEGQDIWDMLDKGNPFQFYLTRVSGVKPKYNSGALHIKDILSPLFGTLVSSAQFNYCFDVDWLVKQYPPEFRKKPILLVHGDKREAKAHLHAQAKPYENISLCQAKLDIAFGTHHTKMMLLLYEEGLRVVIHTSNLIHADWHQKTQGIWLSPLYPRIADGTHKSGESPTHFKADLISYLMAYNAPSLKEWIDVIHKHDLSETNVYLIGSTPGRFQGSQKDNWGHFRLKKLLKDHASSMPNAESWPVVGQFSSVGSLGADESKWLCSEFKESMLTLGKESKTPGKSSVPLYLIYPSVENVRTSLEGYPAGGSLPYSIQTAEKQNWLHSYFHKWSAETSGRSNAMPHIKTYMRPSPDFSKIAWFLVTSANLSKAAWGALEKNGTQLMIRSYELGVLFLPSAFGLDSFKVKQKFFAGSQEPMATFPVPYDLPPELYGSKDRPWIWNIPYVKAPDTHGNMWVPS
#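 AlphaScreen read-out: signal falls as enzyme removes the 3' tyrosine-FITC from a 5'-biotinylated DNA oligo (15 nM, 5 min, RT). Enzyme was E. coli-made recombinant Tdp1 at 1 nM, exposed to compound for 15 min beforehand; beads 10 ug/ml, 10 min.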
# DT40 TDP1 CPT = DT40-hTDP1 cell growth loss with CPT; Potency, µM (top dose mostly 46.2 µM), for inactives: at the highest dose activity change, negative = growth inhibition, actives largely listed as inhibitors; AID 686979; hit rate 12% among 420,000; chicken DT40 Tdp1-/-;hTDP1 cells + 20 nM CPT, ATP luminescence, 48 h; note: potency is the fitted concentration of half-maximal effect; % is set by controls: 0 for no effect and ±100 for the full control effect; nearly all actives have a fitted effect of over 55% in size
#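 Chicken DT40 Tdp1-/- cells complemented with human TDP1, 400 cells/well, exposed to compounds plus 20 nM camptothecin for at least 48 h at 37 C; viability read as ATP content by CellTiter-Glo luminescence.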
# TGFb inhibitor = TGF-b pathway inhibition; HepG2 CAGA-GFP TGF-b/SMAD3 reporter, GFP fluorescence, 18 h; TGF-beta stimulated, 500 pg/mL final; Potency, µM (top dose mostly 46.1 µM), for inactives: at the top dose activity, negative = inhibition, actives largely listed as inhibitors; hit rate 1.2% among 410,000; AID 588855; note: potency is the fitted concentration of half-maximal effect; % is set by controls: 0 for no effect and ±100 for the full control effect; nearly all actives have a fitted effect of over 65% in size
#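 Read-out: total well GFP (ex488/em500-530) summed from mean per-cell fluorescence. Cells: HEPG2 CAGA-GFP, 1% FBS DMEM, 18 h at 37 degrees C with 500 pg/mL final TGF-beta. Unstimulated wells served as the full-inhibition control; stimulated DMSO wells = 0%.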
# Numbers without * were called inactive; ? = inconclusive; · = not tested or not shown; [ ] = remark or other dose. Unless noted, calls come from the whole dose curve; as a rule, active = well fitted curve in the direction sought with a large enough effect; inconclusive = small, poorly fitted or top-dose-only effect, or another doubt; inactive = no such curve, though single readings can be large; an effect the other way counts as inactive or inconclusive.
SMILES,TDP1 cell noCPT,HepG2 tox,IL-1B inflam inh,TDP1 inh,DT40 TDP1 CPT,TGFb inhibitor
CC(C)C[C@H](NC(=O)[C@H](CCCCN)NC(=O)[C@H](CCC(N)=O)NC(=O)[C@H](Cc1cnc[nH]1)NC(=O)[C@H](Cc1cnc[nH]1)NC(=O)[C@@H](N)C(C)C)C(=O)N[C@H](C(=O)N[C@@H](Cc1ccccc1)C(=O)N[C@@H](Cc1ccccc1)C(=O)N[C@@H](C)C(=O)N[C@@H](CCC(=O)O)C(=O)N[C@@H](CC(=O)O)C(=O)N[C@H](C(=O)NCC(=O)N[C@@H](CO)C(=O)N[C@@H](CC(N)=O)C(=O)N[C@@H](CCCCN)C(=O)O)C(C)C)C(C)C,·,·,·,11.5%,·,·
Cn1c(=O)oc2cc(S(=O)(=O)N3CCC(C(=O)N4CCN(c5cccc(Cl)c5)CC4)CC3)ccc21,1.46µM*,-12.6%,·,3.8%,4.11µM*,?
Oc1c(Br)cc(Br)cc1C=Nc1ccc2[nH]ncc2c1,?,-21.1%,-1.7,·,-28.1%,?
COc1cc(NC(=O)c2ccccc2)c(OC)cc1NC(=O)Cc1ccc(F)cc1,20.6µM*,2.3%,-18.4,·,-0.8%,-8.6%
CN(CCOC(=O)/C=C/c1ccco1)Cc1ccccc1,?,1.1%,1.5,10µM*,-27.9%,12.7%
Cc1ccc(CNC(=O)Nc2cc(C(=O)NCc3ccc(C(C)C)cc3)ccc2N2CCCC2)cc1,?,-1.9%,·,6.2%,?,?
Cc1cc(C(=O)CN2CCCC2)c(C)n1-c1ccc(Cl)cc1,?,1.9%,-14.4,2.5%,?,5.1%
CNC(=O)c1ccc(-c2cc3onc(-c4ccccc4)c3c(=O)n2C)cc1,23.1µM*,-11.3%,0.0,-0.3%,18.4µM*,0.3%
CCN1C[C@@H]2[C@@H]3C(=O)N(C)C(=O)[C@@H]3[C@](Cc3ccccc3)(C1=O)N2C(=O)c1ccc(C(C)(C)C)cc1,-28.3%,-2.4%,10.1,·,-27.5%,-0.4%
COCCN(Cc1ccccc1)C(=O)c1cc(S(=O)(=O)N2CCCCCC2)ccc1OC,?,4.8%,-11.1,·,?,-5.3%
CCn1cc(C(=O)NCCC(C)C)c(=O)c2cc(S(=O)(=O)N3CCCCC3)ccc21,?,4.0%,0.0,2.3%,23.1µM*,-1.1%
Cc1cc(C)nc(N2CCN(c3ncnc4c3cnn4Cc3ccc(Cl)cc3Cl)CC2)n1,3.66µM*,3.3%,3.1,7.7%,?,-5.0%
O=C(Nc1nc2ccc(F)cc2s1)c1ccccn1,0.517µM*,-34.9%,-95.5*,9.2%,0.651µM*,?
COc1ccc(CCNC(=O)C2CCN(Cc3nc(-c4ccc(Cl)cc4)oc3C)CC2)cc1OC,?,4.7%,20.2,·,-14.7%,-24.6%
COCC(=O)N1CCC(Oc2ccc(C(=O)NCCCn3cccn3)cc2)CC1,?,8.8%,22.6,5.4%,-4.2%,5.9%
CCOc1ccccc1CNC(=O)Cn1nc(C)c2c(C)n(-c3ccc(C)cc3)nc2c1=O,?,-43.6%,18.5,?,?,5.01µM*
CCOC(=O)N1CCN(CC(O)COc2ccccc2C(C)C)CC1 (configuration not stated),?,-16.9%,-9.7,6.2%,?,-4.7%
CN(C)CCN(C(=O)c1ccc2ccccc2c1)c1nc2cc3c(cc2s1)OCO3,23.1µM*,-51.1%,-4.6,·,?,-11.4%
Nc1nc(SCC(=O)Nc2cccc(F)c2)n[nH]1,13.1%,-8.7%,11.5,-2.4%,2.4%,0.0%
O=C(N/N=C/c1ccccc1OCc1ccccc1)c1cccs1,14.6µM*,-9.9%,-0.7,6.7%,?,-5.3%
CCCCC/C=C\C/C=C\C/C=C\CCCCCCC(=O)NCC(=O)O,·,·,·,7.5%,·,·
Cn1cccc1CC(=O)N/N=C/c1ccc(Cl)c([N+](=O)[O-])c1,-24.9%,-43.4%,-89.7*,3.1%,-16.3%,?
Cc1ccc(-c2nnc(NC(=O)c3ccc([N+](=O)[O-])o3)o2)c(C)c1,13µM*,-6.1%,?,·,16.4µM*,-19.4%
Cc1ccc(C)c(CN2C(=O)c3ccccc3Sc3ccc(C(=O)NCc4cccs4)cc32)c1,?,-7.4%,·,2.6%,-29.6%,-13.9%
O=C(Nc1nc2ccc(F)cc2s1)C1=NN(c2ccccc2)C(=O)CC1,1.8%,0.9%,54.8,0.0%,-5.8%,6.5%
SMILES,TDP1 cell noCPT,HepG2 tox,IL-1B inflam inh,TDP1 inh,DT40 TDP1 CPT,TGFb inhibitor
O=C(OCC1OC(n2ncc(=O)[nH]c2=O)C(OC(=O)c2ccccc2)C1OC(=O)c1ccccc1)c1ccccc1 (configuration not stated),?,-24.1%,5.8,·,16.4µM*,-18.4%
CCc1cccc2c(-c3csc(=NC)n3C)c[nH]c12,?,-16.3%,-72.7*,5.8%,?,5.2%
CC(C)(C)CC(=O)Nc1ccccc1N1CCN(c2ccc(F)cc2)CC1,?,1.8%,-25.8,·,?,-23.1%
C#Cc1ccc(CN2CCC(Oc3cc(C(=O)NC4CC4)ccc3OC)CC2)cc1,?,-3.1%,-9.3,·,?,-1.9%
CC(NC(=O)c1cccc(S(=O)(=O)N2CCN(C)CC2)c1)C1CC2CCC1C2 (configuration not stated),?,-14.3%,-6.6,-2.5%,-13.0%,14.6%
Cc1cccc(N2CCN(C(=O)c3cn(C)c4ccc(S(=O)(=O)N(C)C)cc4c3=O)CC2C)c1 (configuration not stated),?,-5.7%,·,-2.3%,28.5%,0.8%
CC(Cc1ccco1)NC(=O)c1cccc(S(=O)(=O)N(C)C)c1 (configuration not stated),-8.2%,-41.0%,-3.8,·,-14.2%,5.7%
Cc1onc(-c2c(F)cccc2Cl)c1C(=O)c1ccccc1,?,31.1%,·,5.7%,1.1%,19.6%
COc1ccccc1NC(=O)c1cnc(Nc2ccccc2OC)c2ccccc12,1.16µM*,5.2%,33.2,?,1.64µM*,-19.3%
COc1ccc(CCNC(=O)C2CCN(Cc3nc(-c4ccccc4C)oc3C)CC2)cc1OC,16.4µM*,-21.6%,-29.4,5.2%,23.1µM*,-7.7%
Cc1ccc(S(=O)(=O)N2CCN(c3ncnc4scc(-c5ccc(F)cc5)c34)CC2)cc1,14.6µM*,-0.8%,40.2,1.7%[0.505 µM],?,-0.9%
CCCCNC(=O)C[C@@H]1C[C@@]2(C(=O)OC)CC(C)(C)CC=C2N(Cc2ccccc2)C1=O,?,·,-27.8,·,?,·

# Screening results (PubChem)
